Rac1 wt GTP bind: wildtype Rac1 GTP binding modulators, primary screen, biochemical, GST-Rac1 beads, flow cytometry, multiplex | GTP binding activity (% of control), % at 10 µM | fluorescent GTP binding; actives lie on both sides; 0 = cold GTP competed, 100 = untreated | 190,000 compounds, 0.27% hits | Ras-related C3 botulinum toxin substrate 1 (Homo sapiens), P63000 | AID 757, 2007;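 active = GTP binding activity at least 20 points away from the 100% control level, either lower or higher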
Rab2 wt GTP: modulators of GTP binding to Rab2A wildtype, primary screen, biochemical, dog, bead-based flow cytometry, multiplex; Ras-related protein Rab-2A (Canis lupus familiaris), P61105; GST-Rab2 wt beads, Bodipy-GTP binding; GTP binding activity, % at 10 µM; 190,000 compounds, 0.19% hits; AID 760, 2007;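 active = GTP binding activity at least 20 points away from 100%, either lowered or raised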
HRas wt GTP bind: modulators of GTP binding to HRas wildtype, primary screen, biochemical, bead-based flow cytometry, multiplex. GTPase HRas (Homo sapiens), P01112. GST-Ras wt beads, Bodipy-FL-GTP binding; actives lie on both sides. GTP binding activity, % at 10 µM. 190,000 compounds, 0.14% hits;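 active = GTP binding activity at least 20% away from the 100% baseline, either lowered as inhibitor or raised as activator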
Target sequence (P01112 whole entry, looked up): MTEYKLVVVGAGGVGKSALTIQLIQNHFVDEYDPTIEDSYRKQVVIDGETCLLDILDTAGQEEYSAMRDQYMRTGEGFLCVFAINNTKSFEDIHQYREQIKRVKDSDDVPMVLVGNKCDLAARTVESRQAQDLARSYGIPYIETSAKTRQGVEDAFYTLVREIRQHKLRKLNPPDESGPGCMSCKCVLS
Cdc42 wt GTP: modulators of GTP binding to wildtype Cdc42, primary screen, biochemical, multiplex bead flow cytometry, Bodipy-GTP; GST-Cdc42 beads; actives lie on both sides; percent activity (GTP binding), % at 10 µM; 190,000 compounds, 0.2% hits;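 active = percent activity GTP binding at least 20 points away from the 100% baseline, either down as inhibitor or up as activator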;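 note: median bead fluorescence of bound Bodipy-FL-GTP at 100 nM; below 100% means less GTP binding so inhibitor and above means activator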
Target sequence (P60953 whole entry, looked up): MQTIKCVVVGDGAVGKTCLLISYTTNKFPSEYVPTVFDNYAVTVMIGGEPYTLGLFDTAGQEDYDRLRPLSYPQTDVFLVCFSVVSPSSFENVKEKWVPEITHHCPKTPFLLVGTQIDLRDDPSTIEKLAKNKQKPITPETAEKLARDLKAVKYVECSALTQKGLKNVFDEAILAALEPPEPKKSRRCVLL
Rab7 wt modul: modulators of GTP binding to Rab7, primary screen, biochemical, wildtype, multiplex bead flow cytometry. 190,000 compounds, 0.055% hits. Rab7 GTPase wild type (dog), Bodipy-FL-GTP binding. AID 758, 2007. GTP binding activity (percent of control), % at 10 µM. GST-Rab7 beads, fluorescent GTP binding; actives lie on both sides; untreated = 100%, excess cold GTP = 0%;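 active = fluorescent GTP binding to Rab7 beads changed by at least 20 points from the 100% baseline, either direction, mostly lower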;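 note: median green fluorescence of bound Bodipy-FL-GTP per Rab7 bead population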
Rac1 mut GTP: GTP binding modulators of activated mutant Rac1, primary screen, biochemical, bead-based flow cytometry, multiplex, fluorescent GTP; GST-Rac1 activated beads; actives lie on both sides; 100% means binding = to untreated wells; percent activity (GTP binding), % at 10 µM; 190,000 compounds, 0.11% hits; AID 764, 2007;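 active = GTP binding at least 20 percentage points away from the 100% baseline, in either direction, so actives lie on both sides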
Of the large screens only hits and unclear results are named; the others gave an inactive call; [ ] = another dose, or the depositor's remark. An excerpt weighted towards active compounds, which were near 0.38% of everything screened.

COc1ccc(CNC(=O)c2ccccc2C(=O)O)cc1	none
Cc1ccc(N=Nc2c(N)[nH]n3c(=O)cc(C)nc23)cc1	Rac1 wt GTP bind 75
O=C(NC1CCCCC1)c1noc2c1CCCCC2	Rac1 wt GTP bind 120[activator]
CCOC(=O)c1cc(C(=O)OCC)c2ccccn2c1=O	HRas wt GTP bind 79, Rab7 wt modul 76
COc1ccc(CC2(CO)CCN(S(=O)(=O)c3sccc3C)CC2)cc1	Rac1 wt GTP bind 58.0, Rab2 wt GTP 66.0, HRas wt GTP bind 61.0, Cdc42 wt GTP 63.0, Rab7 wt modul 66.0, Rac1 mut GTP 57.0
Cn1c(=O)n(Cc2ccc(F)cc2)c(=O)c2c1nc1n2CCN1Cc1ccco1	Rac1 wt GTP bind 75, Rab2 wt GTP 77
COc1ccc(CCNC(=O)c2cc(-c3ccc(Cl)c(Cl)c3)oc2C)cc1	none
COc1ccc2ccccc2c1/C=N/NC(=S)Nc1cc(S(=O)(=O)N2CCOCC2)ccc1N1CCOCC1	none
Cc1cc(C)nc(NS(=O)(=O)c2ccc(N/C=C/C(=O)c3ccc(Cl)cc3)cc2)n1	none
COc1ccc(CCNc2nc(=S)[nH]c3cc(OC)c(OC)cc23)cc1OC	Rac1 wt GTP bind 71, Rab2 wt GTP 47, HRas wt GTP bind 48, Cdc42 wt GTP 49, Rab7 wt modul 74, Rac1 mut GTP 67
COc1cc2[nH]c(=O)n(CCC(=O)NCCC(C)C)c(=O)c2cc1OC	none
COc1cc(SC#N)ccc1N=Cc1c(C)[nH]n(-c2ccc(Cl)cc2)c1=O	none
Cc1cc(-c2n[nH]c(=S)n2/N=C/c2cc([N+](=O)[O-])ccc2Cl)n[nH]1	Rac1 wt GTP bind 71, Rab2 wt GTP 74, HRas wt GTP bind 77
N#C/C(=C/c1ccc(-c2cc(C(=O)O)cc(C(=O)O)c2)o1)c1nc2ccccc2s1	Rac1 wt GTP bind 70.0, Rab2 wt GTP 67.0, HRas wt GTP bind 75.0, Cdc42 wt GTP 71.0, Rac1 mut GTP 77.0
COc1ccc(C(=O)/C=C/Nc2ccc(S(=O)(=O)Nc3nc(C)cc(C)n3)cc2)cc1OC	Rac1 wt GTP bind 79
N#Cc1nn(-c2ccccc2)nc1N1CCCCC1	none
Cc1ccc(-c2csc3nc4c5ccccc5c(NCCCN5CCOCC5)nn4c(=O)c23)cc1	Rac1 wt GTP bind 60, Rab2 wt GTP 59, HRas wt GTP bind 60, Cdc42 wt GTP 57
COc1cc(NC(=O)COC(=O)/C=C/c2ccc(Cl)cc2Cl)cc(OC)c1	none
O=C(NCc1ccccn1)C(=O)C1C(=O)Nc2ccccc21 (stereo not drawn)	none
Cc1cc(Cl)ccc1OCC(=O)OCC(=O)Nc1ccc(F)c([N+](=O)[O-])c1	Rab2 wt GTP 64, HRas wt GTP bind 74, Cdc42 wt GTP 77
COc1cc(NC(=O)COC(=O)c2nc3nc(C)cc(C)n3n2)cc(OC)c1	none
COc1ccc(NC(=O)c2cc3c(=O)n4ccccc4nc3n2C)cc1OC	none
N#Cc1c(-c2ccccc2Cl)cc(-c2ccccc2)[nH]c1=S	none
Cc1ccc(Cn2c(=N)c(C(=O)NCc3ccco3)cc3c(=O)n4ccccc4nc32)cc1	none
O=S(=O)(Cc1ccccc1)N1CCc2ccccc21	Rab2 wt GTP 37.0
COc1ccc2cc(C)c3nnc(SCc4cccnc4)n3c2c1	Cdc42 wt GTP 79.0
O=S1(=O)N=C(N=Nc2c(O)[nH]c3ccccc23)c2ccccc21	Rac1 wt GTP bind 77
O=C(CN1C(=O)S/C(=C/c2ccncc2)C1=O)N1CCOCC1	none
N#Cc1c2c(c(-c3ccccc3Cl)[nH]c1=S)CCCC2	Cdc42 wt GTP 79
O=C(NN1C(=O)c2ccc(-c3ccc4c(c3)C(=O)N(NC(=O)c3cccnc3)C4=O)cc2C1=O)c1cccnc1	none
Cc1ccnc(NC(=S)NC(=O)c2cccs2)c1	none
N#CC(C#N)=C1C=CC=CN1/C(=C\c1ccccc1)C(=O)c1cccs1	none
c1ccc(Cn2c(NCc3ccncc3)nc3ccccc32)cc1	none
NS(=O)(=O)c1ccc(N2N=C(c3ccccc3)CC2c2ccc(F)cc2)cc1 (stereo not drawn)	none
CCCCn1c(O)c(N=NC(=O)c2ccccc2NS(=O)(=O)c2cccs2)c2ccccc21	Rac1 mut GTP 78
COc1cccc(Nc2c(F)c(F)c(F)c(F)c2C(=O)O)c1	Rac1 wt GTP bind 131[activator], Cdc42 wt GTP 123[activator]
COc1ccc(C(=O)N/C(=C\c2cccc([N+](=O)[O-])c2)C(=O)Nc2cccc(C(=O)O)c2)cc1	Rac1 wt GTP bind 64, Rab2 wt GTP 60, HRas wt GTP bind 69, Cdc42 wt GTP 62
NC(=O)c1c(NC(=O)c2cnccn2)sc2c1CCCC2	Rac1 wt GTP bind 70
COc1cc(/C=C2/SC(N)=NC2=O)ccc1Oc1ccc([N+](=O)[O-])cc1[N+](=O)[O-]	none
O=C(CCc1nc2ccccc2c(=O)[nH]1)OCC(=O)N1CCc2ccccc21	none
CC(C)NC(=O)Cn1cc(C(=O)COc2ccccc2)c2ccccc21	none
CCOC(=O)c1cnc2nc(C)nn2c1N	none
COc1ccc(/C=C2\SC(=S)NC2=O)cc1OS(=O)(=O)c1ccc(NC(C)=O)cc1	Rac1 wt GTP bind 135.0[activator]
COCCCNCCOCCOc1ccc(Cl)cc1C(C)(C)C	none
O=C(COc1ccccc1[N+](=O)[O-])Nc1cc(Cl)ccc1C(=O)O	Rac1 mut GTP 79
CC(C)(C)C1CCc2onc(C(=O)NC3CCCC3)c2C1 (stereo not drawn)	none
CCOc1ccc(NCc2ccccc2OCc2cccc(F)c2)cc1	Rac1 wt GTP bind 129.0[activator]
NC(=S)N=Nc1c(O)[nH]c2cc(F)c(F)cc12	Rab2 wt GTP 78
COc1ccc2o/c(=N/NC(=O)c3cccs3)c(C(N)=O)cc2c1	Rac1 wt GTP bind 57.0, Rab2 wt GTP 61.0, HRas wt GTP bind 61.0, Cdc42 wt GTP 60.0
Cc1nc2ncccn2c1-c1csc(Nc2ccc(N(C)C)cc2)n1	none
C/C(=N/NC(=O)c1ccco1)c1cccnc1	none

Screening results as filed in PubChem BioAssay.
